KB-3-1 cytotox = KB-3-1 parental cell cytotoxicity | KB-3-1 viability, CellTiter-Glo ATP luminescence, 72 h | Potency, µM (titrated, usually from 46.1 µM), actives largely listed as cytotoxic | 1.4% of 400,000 active | AID 1347075; note: % is set by controls: 0 for no effect and ±100 for the full control effect; nearly all actives have a fitted effect of over 60% in size
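Cytotoxicity in the drug-sensitive parental line KB-3-1 was scored as loss of CellTiter-Glo luminescence following 72 h incubation with compound. Values come from curve fitting of normalized concentration-response data.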
ATXN2 expr inh = ATXN2 expression inhibition; HEK-293 ATXN2-luciferase reporter, luminescence, 24 h; AID 1745845; 0.72% of 360,000 active; Potency, µM (highest dose often 57 µM), for inactives: at the top dose activity change, negative = inhibition, hits mostly inhibitors; note: % is set by controls: 0 for no effect and ±100 for the full control effect; nearly all actives have a fitted effect of over 55% in size
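qHTS (up to 57 uM final) was run with 24 h compound exposure of reporter cells at 37 °C. Each well was multiplexed: SteadyGlo luminescence measured ATXN2-luciferase expression after a fluorogenic Gly-Phe-AFC viability readout (25 uM final).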
S2 tox = viability counter-screen for ATXN expression inhibitors | S2 cells (HEK-293 line with an ATXN2-luciferase reporter) viability, CellTiter-Fluor protease fluorescence, 24 h | Potency, µM (doses to about 56.7 µM), most hits filed as cytotoxic | 0.49% of 400,000 active; note: nearly all actives have a fitted effect of over 40% in size
KB-V1 MDR tox = kills drug-selected multidrug resistant KB-V1 cells; KB-V1 MDR cells viability, CellTiter-Glo, 72 h; Potency, µM (doses to about 46.1 µM), most hits filed as cytotoxic; 3.4% of 400,000 active; note: % is set by controls: 0 for no effect and ±100 for the full control effect; nearly all actives have a fitted effect of over 60% in size
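Cytotoxicity via CellTiter-Glo luminescence after 72 h compound exposure at 37 degrees C. Cells: drug-selected KB-V1 line, DMEM phenol-red free plus 10% FBS. Compounds tested at multiple concentrations; normalized data fitted to concentration-effect curves.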
HT1080 IDH1KD tx = kills HT-1080 cells with IDH1 knockdown. HT-1080 IDH1 knockdown viability, ATP luminescence, 48 h. Potency, µM (series often up to 46.1 µM), inactives show at the top dose activity, negative = toxicity, actives largely listed as cytotoxic. 2% of 360,000 active. AID 686971;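 note: 0% = DMSO wells and -100% = cell-free medium wells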
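Luminescent ATP read-out (CellTiter-Glo, 10 min at room temperature) after 48 h compound exposure at 37 °C gave viability of IDH1-knockdown HT-1080 cells. Activity was normalised to DMSO and cell-free wells, then fitted as concentration-response curves.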
HT1080NT lethal = kills 2HG-producing HT-1080-NT fibrosarcoma cells. HT-1080-NT fibrosarcoma viability, CellTiter-Glo ATP luminescence, 48 h. Potency, µM (top dose mostly 46.1 µM), for the others: at the top dose activity, negative = less viability, usual class: cytotoxic. 1.6% of 360,000 active. AID 686970;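 note: NT is the 2HG producing partner of a matched IDH1 knockdown line; 0% = DMSO-treated cells and -100% = media-only wells without cells; nearly all actives have a fitted effect of over 55% in size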
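Viability by CellTiter-Glo luminescence after 48 h compound exposure at 37C of HT-1080-NT cells (750/well, RPMI, 5% FBS). % activity scaled between DMSO wells and medium-only wells, then curve-fitted and categorized by curve class.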
The depositor's hits bear a star; i = inactive; u = inconclusive; x = no result given; ! = a repeat was not active; [ ] = dose if it differs, or a comment. Only some compounds are listed: those with a hit (about 6.2% of all), similar ones and a draw of the others. Calls come from the whole dose curve; as a rule, active = well fitted curve in the direction sought with a large enough effect; inconclusive = small, poorly fitted or top-dose-only effect, or another doubt; inactive = no such curve, though single readings can be large; an effect the other way counts as inactive or inconclusive. Potency is the fitted concentration of half-maximal effect.

SMILES	KB-3-1 cytotox	ATXN2 expr inh	S2 tox	KB-V1 MDR tox	HT1080 IDH1KD tx	HT1080NT lethal
CCOCCC(=O)Nc1ccc2c(c1)c(=O)n(C)n2C/C=C/c1ccccc1	6.5µM*	0%	u	u	4.1µM*	u
Cc1csc(C(C#N)C(=O)c2cc3ccccc3o2)n1 (configuration not stated)	u	-18%	u	21µM*	u	u
CCOC(=O)c1c(C)n(C)c2ccc(OCC(O)CN3CCCCCC3)cc12 (configuration not stated)	i	-30%	18µM*	i	-9%	-23%
O=C(CN(Cc1ccccc1)S(=O)(=O)c1ccccc1)N/N=C/c1ccc([N+](=O)[O-])cc1	i	-19%	u	2.1µM*	-30%	-27%
CC(=O)/C(=N\Nc1ccccc1Cl)Sc1cccc2cccnc12	i	u	i	u	u	21µM*
CCc1ccc(CNC(=O)c2cc(-c3ccc(Br)s3)nc3ccccc23)cc1	i	6%	i	i	x	x
O=C(Nc1ccc(S(=O)(=O)NC2=NCCCCC2)cc1)c1ccc(C(F)(F)F)cc1	21µM*	x	u	21µM*	-11%	-2%
CCC(=O)N(C1=C(NC(C)C)C(=O)c2ccccc2C1=O)C(C)C	u	-22%	i	u	-3%	-16%
COc1ccc(CNC(=O)C(C)N2Cc3ccccc3C2=O)cc1 (configuration not stated)	i	-5%	i	u	x	x
CCCCC(=O)Nc1nc(C)c(-c2csc(Nc3ccccc3OC)n2)s1	u	-6%	i	i	-4%	-1%
CNCc1c(OCc2ccccc2F)ccc2ccccc12	i	u	i	12µM*	u	18µM*
COc1ccc(C)cc1N(C(=O)c1snc(C(N)=O)c1N)C(C(=O)NC1CCCCC1)c1ccc(C)o1 (configuration not stated)	u	-6%	i	21µM*	u	u
CC(=O)C1=C(C)NC(SCC(=O)c2ccc(Cl)cc2)=C(C#N)C1CC(C)C (configuration not stated)	i	-5%	i	21µM*	6%	21%
CCCCn1cc(S(=O)(=O)c2ccc(OC)cc2)c(=O)c2cc(F)c(F)cc21	i	-6%	i	i	x	x
O=C(/C=C/c1cccc([N+](=O)[O-])c1)Nc1ccc(NC(=O)c2cccs2)cc1	i	u	u	i	7%	6%
O=C(COc1ccccc1C(=O)Nc1ccccc1)Nc1ccc(Br)cc1	i	x	x	i	x	x
O=C(NCC(=O)N1CCN(S(=O)(=O)c2ccc3c(c2)OCCO3)CC1)c1ccccc1F	i	0%	i	i	-1%	-3%
CCOC(=O)c1c(C)[nH]c(C2=NNC(=Nc3ccccc3OC)SC2)c1C	18µM*	41%	u	u	u	u
O=[N+]([O-])c1cccc(S(=O)(=O)Nc2ccc(Cc3ccncc3)cc2)c1	i	x	i	16µM*	-4%	9%
C=CC(C)(C)c1c(O)c(CC=C(C)C)c(O)c2c(=O)c3ccc(O)c(O)c3oc12	u	u	28µM*	u	15µM*	u
Cc1ccccc1CNCc1c(C(=O)O)c(C)n(Cc2ccc(F)cc2Cl)c1C	i	6%	i	u	x	x
COCCN(CC(=O)Nc1cccc(C)c1C)C(=O)Cc1sc(C)nc1-c1ccc(F)cc1	i	-15%	u	i	-1%	-3%
O=C(CN(c1ccc(Cl)cc1)S(=O)(=O)c1ccccc1)N/N=C/c1ccco1	i	2%	i	i	-8%	-12%
CCC(C)n1ncn(-c2ccc(N3CCN(c4ccc(OC[C@H]5CO[C@](Cn6cncn6)(c6ccc(Cl)cc6Cl)O5)cc4)CC3)cc2)c1=O (some centres not stated)	x	u	i	x	x	x
CCOc1ccc(S(=O)(=O)NCc2cccnc2)cc1NC(=O)c1ccccc1F	18µM*	-33%	i	u	-24%	-1%
SMILES	KB-3-1 cytotox	ATXN2 expr inh	S2 tox	KB-V1 MDR tox	HT1080 IDH1KD tx	HT1080NT lethal
COc1ccc(NC(C)=O)cc1NS(=O)(=O)c1ccc2c(c1)OCCO2	u	1%	i	i	-6%	-2%
CN1CCN([C@@H]2CS(=O)(=O)N[C@H]2COCc2ccccc2)CC1	i	9%	i	i	11%	13%
CCCN(CCC)CC(O)CN(c1ccccc1)S(=O)(=O)c1ccc(C)cc1 (configuration not stated)	i	1%	i	i	-7%	-10%
CC(C)(C)C(=O)/C(=C/c1ccncc1)n1cncn1	6.5µM*	16µM*	x	u	7.3µM*	7.3µM*
COc1cc(NC(=O)c2ccccn2)cc(OC)c1OC	i	x	i	i	6%	14%
O=C1CCCc2c1[nH]c1ccc(CN3CCCCC3)cc21	i	70%	i	u	10µM*	u
COc1ccc([C@@H]2CC(=O)c3c(O)cc(O[C@@H]4O[C@H](CO[C@@H]5O[C@@H](C)[C@H](O)[C@@H](O)[C@@H]5O)[C@@H](O)[C@H](O)[C@@H]4O)cc3O2)cc1O	x	12%	x	x	x	x
CC(=O)N(C)c1cc([N+](=O)[O-])ccc1OCc1ccccc1	i	9%	i	21µM*	-4%	0%
COCn1cnc(-c2ccccc2)c1-c1ccccc1	i	-5%	i	i	0%	2%
CN(C)S(=O)(=O)c1ccc2c(c1)C(=Cc1cc3c([nH]1)CCCC3)C(=O)N2	x	27%	x	x	x	x
CCc1nc(Nc2ccc(OC)cc2OC)c2oc3ccccc3c2n1	i	-30%	i	i	15µM*	u
C=C(C)c1cccc(C(C)(C)NC(=O)Nc2ccc(C)cn2)c1	i	-19%	i	i	6%	-1%
COCc1c(C(=O)N2CCN(Cc3ccc4c(c3)OCO4)CC2)oc2ccccc12	u	0%	i	i	-1%	-2%[9.24 µM]
OCC1CCCN(c2nc3cc4c(cc3cc2CNCc2cccc(C(F)(F)F)c2)OCO4)C1 (configuration not stated)	x	x	i	x	x	x
CN1CCN(c2nc(-c3cccs3)cc(C(F)(F)F)n2)CC1	i	-19%	i	16µM*	9%	4%
O=C(Nc1ccccc1)Nc1ncc(C(F)(F)F)cc1Cl	i	x	i	i	0%	-1%
CCOC(=O)c1ccc(-c2c(-c3cc(OC)c(OC)c(OC)c3)noc2C)cc1F	1.6µM*!	-13%	u	12µM*	1.8µM*	u
COc1ccc(C(=O)CC(SCC(NC(C)=O)C(=O)O)c2ccc(Cl)cc2)cc1OC (configuration not stated)	i	x	x	13µM*	11%	0%
Cc1onc(-c2c(F)cccc2Cl)c1C(=O)Nc1cc(S(=O)(=O)N2CCCCC2)ccc1O	u	-11%	i	23µM*	-14%	u

Screening data as filed in PubChem.
